Laboratory results as given in the supplement of paper PMC13380429.
A number with no mark means an inactive call.

Tested on: Vero E6 infected with SARS-CoV-2
Experiment: inhibition of SARS-CoV-2 cytopathic effect; higher = more antiviral protection, active = above 15
Conditions: 48 h

| SMILES | inhibition of SARS-CoV-2 cytopathic effect (1 nM) [%] | inhibition of SARS-CoV-2 cytopathic effect (8.33 nM) [%] | inhibition of SARS-CoV-2 cytopathic effect (100 nM) [%] | inhibition of SARS-CoV-2 cytopathic effect (833.33 nM) [%] | inhibition of SARS-CoV-2 cytopathic effect (10000 nM) |
| --- | --- | --- | --- | --- | --- |
| O=C(O)CCCN1CCC(O[C@@H](c2ccc(Cl)cc2)c2ccccn2)CC1 [bepotastine] | -0.92 | 2.31 | 0.31 | 2.01 | -0.07% |
| Cc1cccc(OCC(O)CNC(C)(C)C)c1C (stereo not given) [xibenolol] | -3.23 | -1.82 | -0.78 | -1.76 | -5.66% |
| C#Cc1cccc(Nc2ncnc3cc4c(cc23)OCCOCCOCCO4)c1 [icotinib] | 1.1 | 0.11 | -1.65 | -2.37 | -5.92% |
| C[C@@H]1CN(CC(=O)Nc2ccc3c(c2)Cc2cccc(-c4cc(=O)cc(N5CCOCC5)o4)c2S3)C[C@H](C)O1 | -2.04 | 0.24 | 2.16 | 2.87 | 35.7% (active) |
| CC(C)(Oc1ccc(Cl)cc1)C(=O)OCCOC(=O)c1cccnc1 [etofibrate] | 0.78 | 2.82 | 0.41 | 0.22 | -10.1% |
| Cn1c(=O)c2c(ncn2CCOC(=O)C(C)(C)Oc2ccc(Cl)cc2)n(C)c1=O [etofylline-clofibrate] | 4.94 | 3.79 | 1.68 | 2.56 | -0.53% |
| COc1ccc(S(=O)(=O)Nc2c(C)cc(C)cc2C)cc1 | 0.3 | -0.36 | 2.29 | 2.21 | 0.94% |
| CCNC1=Nc2ccc(Cl)cc2C(C)(c2ccccc2)O1 (stereo not given) [etifoxine] | 2.81 | 2.31 | 0.13 | 2.41 | -2.7% |
| CCCn1cnc2c1c(=O)n(CCCCC(C)=O)c(=O)n2C [propentofylline] | 0.84 | 2.46 | 1.32 | 2.05 | 0.29% |
| Cc1ccnc2c1CCCC2C(N)=S (stereo not given) [isotiquimide] | 2.13 | 1.38 | 1.08 | 1.85 | 2.59% |
| CN[C@H](CC(C)C)C(=O)N[C@H]1C(=O)N[C@@H](CC(N)=O)C(=O)N[C@H]2C(=O)N[C@H]3C(=O)N[C@H](C(=O)N[C@H](C(=O)O)c4cc(O)cc(O)c4-c4cc3ccc4O)[C@H](O)c3ccc(c(Cl)c3)Oc3cc2cc(c3O[C@@H]2O[C@H](CO)[C@@H](O)[C@H](O)[C@H]2O[C@H]2C[C@](C)(N)[C@H](O)[C@H](C)O2)Oc2ccc(cc2Cl)[C@H]1O | 0.55 | 1.31 | -0.56 | 3.7 | 0.87% |
| CC1(C)N=C(N)N=C(N)N1OCCCOc1cc(Cl)c(Cl)cc1Cl | -1.05 | 0.38 | 0.21 | 0.74 | -2.49% |
| O=C1CCC[C@@H]2[C@H]3C[C@@H](CN12)[C@@H]1CCCCN1C3 [lupanine] | 2.64 | 9.38 | 5.68 | 1.8 | -0.17% |
| CCc1ccc(/C=C2/SC(=S)NC2=O)cc1 | -2.34 | -6.5 | -4.03 | 3.21 | 1.11% |
| CCOc1cc(N)c(Cl)cc1C(=O)NCC1CN(Cc2ccc(F)cc2)CCO1 (stereo not given) [mosapride] | 0.88 | 2.99 | 3.38 | 2.51 | 6.25% |
| CON [methoxyamine] | 0.67 | -2.53 | -0.44 | -3.19 | -0.96% |
| N[C@H]1C[C@@H]1c1ccccc1 (racemic) [tranylcypromine] | 0.8 | -0.11 | -0.1 | 0.19 | 2.21% |
| O=c1[nH]cc(F)c(=O)[nH]1 [5-fluorouracil] | 0.75 | 1.63 | 1.29 | 0.37 | 1.52% |
| Cc1cccc(Nc2cc(Cl)nc(SCC(=O)O)n2)c1C [pirinixic-acid] | -0.9 | -0.95 | -1.99 | -0.44 | 2.81% |
| CCN(CC)CCOc1ccc(Nc2ncc3cc(-c4c(Cl)cccc4Cl)c(=O)n(C)c3n2)cc1 | -0.79 | -0.21 | -2.93 | -9.61 | -31.3% |

| SMILES | inhibition of SARS-CoV-2 cytopathic effect (1 nM) [%] | inhibition of SARS-CoV-2 cytopathic effect (8.33 nM) [%] | inhibition of SARS-CoV-2 cytopathic effect (100 nM) [%] | inhibition of SARS-CoV-2 cytopathic effect (833.33 nM) [%] | inhibition of SARS-CoV-2 cytopathic effect (10000 nM) |
| --- | --- | --- | --- | --- | --- |
| CCOC(=O)C1=C(COCCN)NC(C)=C(C(=O)OC)C1c1ccccc1Cl (stereo not given) [amlodipine] | 0.58 | -0.7 | 1.37 | -2.2 | 1.18% |
| C[C@@H](CN(C)C)CN1c2ccccc2Sc2ccccc21 (racemic) [alimemazine] | -2.63 | -3.15 | -1.76 | -0.79 | -0.47% |
| Cc1ccc(-c2ncc(Cl)cc2-c2ccc(S(C)(=O)=O)cc2)cn1 [etoricoxib] | 2.49 | 0.25 | -0.65 | -1.22 | -1.11% |
| O=C(CCCN1CCC(O)(c2ccc(Cl)cc2)CC1)c1ccc(F)cc1 [haloperidol] | 0.65 | 1.48 | -0.07 | 0.5 | -1.23% |
| CCOC(=O)[N-]c1c[n+](N2CCOCC2)no1 [molsidomine] | -0.39 | 1.12 | 2.15 | 1.58 | -0.19% |
| Cc1ccc(-c2ccc(F)cc2COc2ccc(CCC(=O)O)cc2)cc1 | -2.64 | 0.79 | -1.34 | 0.38 | -1.53% |
| CC1/C=C/C=C/C=C/C=C/C=C/C=C/C=C/C(OC2O[C@H](C)[C@@H](O)[C@H](N)[C@@H]2O)CC(O)C(C(=O)O)C(O)CC(=O)CC(O)CC(O)CC(O)CC(=O)CCCC(=O)CC(=O)OC1C(C)CC(C)C(O)CC(=O)c1ccc(N)cc1 (stereo not given in full) [candicidin] | -0.52 | 4.78 | 3.57 | 4.79 | -2.56% |
| COc1nccnc1NS(=O)(=O)c1ccc(N)cc1 [sulfametopyrazine] | -1.43 | 0.06 | -1.36 | -2.74 | -0.68% |
| CCCC[P+](CCCC)(CCCC)Cc1ccc(NC(=O)[C@H](Cc2ccc3ccccc3c2)N/C(=N/C2CCCCC2)NC2CCCCC2)cc1 | -1.29 | -0.27 | -4.22 | -4.62 | -2.72% |
| O=C(Nc1cccc(Cl)c1)Nc1ncc(CCNc2ncnc3ccsc23)s1 | 0.21 | 0.43 | 3.34 | -0.89 | -1.37% |
| CC(C)Cn1cnc2c1c(=O)n(C)c(=O)n2C [isbufylline] | -1.81 | 0.75 | 0.2 | -0.05 | 1.65% |
| C[C@]12CCC(=O)C(O)=C1CC[C@@H]1[C@@H]2CC[C@]2(C)C(=O)CC[C@@H]12 [formestane] | -6.07 | -1.52 | 4.22 | 6.78 | -1.65% |
| Cc1onc(-c2c(Cl)cccc2Cl)c1C(=O)N[C@@H]1C(=O)N2[C@@H]1SC(C)(C)[C@@H]2C(=O)O [dicloxacillin] | 0.8 | -0.85 | -0.59 | 1 | 1.51% |
| N[C@@H]1CONC1=O [cycloserine-(D)] | -2.12 | -4.07 | -2.78 | -4.11 | -3.61% |
| CC(C)(C)c1[nH]cnc1/C=c1\[nH]c(=O)/c(=C/c2ccccc2)[nH]c1=O [plinabulin] | 0.88 | 3.39 | -1.75 | 0.24 | 2.48% |
| CCN(CC)C(=O)c1ccc(C2=CC3(CCNCC3)Oc3cccc(O)c32)cc1 | -0.93 | -0.47 | -4.19 | -2.26 | -2.32% |
| CC#CCC(C)[C@H](O)/C=C/[C@@H]1[C@H]2C/C(=C/CCCC(=O)O)C[C@H]2C[C@H]1O (stereo not given in full) [iloprost] | -0.22 | -1.1 | -0.18 | -2.21 | -1.94% |
| Nc1nccc(/C=C/c2ccccc2)n1 | 3.44 | 3.79 | 0.04 | 0.59 | 2.05% |
| Nc1nc(=O)c2sc(=O)n([C@@H]3O[C@H](CO)[C@@H](O)[C@H]3O)c2[nH]1 | 2.96 | 0.81 | -0.66 | 1.35 | -1.43% |
